Measurements from PubChem BioAssay (NCI).
This is part of a sample that, as a whole, favours compounds with a hit. Of some 79,000 tested, about 15% had one in any assay. Rule as the data show it: active = growth inhibition above about 70%; inactive = the rest. Where a SMILES comes first, the peptide text is derived from it. [ ]: non-standard residue; d: D form. The star is where a group is joined. ξ: configuration not given here. ξE = NC(CCC(=O)O)C(=O)O; Cbz = O=C(OCc1ccccc1)*

Key:
[1] = NCI Yeast Anticancer Drug Screen. Data for the rad50 strain (AID 155);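 also: 0% = growth of vehicle-only cultures of the same strain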; details: S. cerevisiae rad50 strain growth inhibition; at 50.0 µM; hits give high values
Summary of the method: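 Vehicle-treated cultures provide the reference for the growth inhibition reported for compound-exposed, repair-deficient yeast.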

[2] = NCI Yeast Anticancer Drug Screen. Data for the mec2-1 strain (AID 157); details: S. cerevisiae mec2-1 strain, at 50.0 µM, hits give high values
Summary of the method: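 Growth inhibition is read against vehicle-treated controls after compound exposure of the mec2-1 yeast strain, which is defective in DNA damage repair or cell cycle control.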

[3] = NCI Yeast Anticancer Drug Screen. Data for the sgs1 mgt1 strain (AID 161);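 also: 0% = growth of cultures given vehicle only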; details: S. cerevisiae sgs1 mgt1 strain, at 50.0 µM, hits give high values
Summary of the method: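 Percent growth inhibition was derived by comparing compound-exposed mutant yeast with vehicle-exposed cultures. The strain carries alterations in DNA damage repair.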

[4] = NCI Yeast Anticancer Drug Screen. Data for the cln2 rad14 strain (AID 165);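 also: 0% = growth equal to vehicle treated cultures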; details: S. cerevisiae cln2 rad14 strain, at 50.0 µM, hits give high values
Summary of the method: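 Growth inhibition, relative to vehicle-treated controls, is the read-out. The test organism is a yeast strain with defined genetic alterations, cln2 rad14.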

[5] = NCI Yeast Anticancer Drug Screen. Data for the bub3 strain (AID 167); details: S. cerevisiae bub3 mutant strain, at 50.0 µM, hits give high values
Summary of the method: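 Mutant yeast screening strain plus compound; vehicle-treated cultures serve as the 0% inhibition reference.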

[6] = NCI Yeast Anticancer Drug Screen. Data for the mlh1 rad18 strain (AID 175); details: S. cerevisiae mlh1 rad18 strain growth inhibition; at 50.0 µM; hits give high values
Summary of the method: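 Cells of a genetically altered yeast strain, deficient in DNA damage repair, were treated with compound. Their growth was then compared with that of vehicle-treated cultures to give inhibition.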

Measured: growth inhibition

NNC(=S)NNc1ccccc1
inactive: [1] 12.2% | [2] 42.4% | [3] 56.1% | [4] -2.65% | [5] 20.4% | [6] 42.7%

CC1=C(CC2C(=O)N(c3ccccc3)S(=O)(=O)NC2C)C(=O)N(c2ccccc2)S(=O)(=O)N1C (stereo not given)
inactive: [1] 20.1% | [2] 4% | [3] -14% | [4] -17.1% | [5] -1.65% | [6] 8.5%

CCOc1ccc(C2=NN(CC)C(=O)C(C3C(=O)N(c4ccccc4)N=C3C)C2)cc1 (stereo not given)
inactive: [1] 4.8% | [2] -7.3% | [3] -0.35% | [4] -30.9% | [5] -22.3% | [6] -10.2%

COc1ccc2c(N=[N+]=[N-])cc(C)nc2c1
inactive: [1] -42.2% | [2] -1.45% | [3] -16.9% | [4] -57.5% | [5] 1.55% | [6] 20.4%

CSc1nc(NC2OC(CO)C(O)C(O)C2O)cc(=O)[nH]1 (stereo not given)
inactive: [1] 3.5% | [2] 4.2% | [3] 2.85% | [4] -9.8% | [5] 7.5% | [6] -2.9%

N#Cc1c(-c2ccccc2)cc(-c2ccc(N)cc2)[nH]c1=O
inactive: [1] 26.5% | [2] 3.65% | [3] 13.2% | [4] 33.4% | [5] 11.6% | [6] 20.3%

Nc1ccc(CCc2ccc3ccccc3n2)cc1
inactive: [1] 33.2% | [2] -9.25% | [3] 15.9% | [4] 7.9% | [5] -16.2% | [6] 33.5%

CCOC(=O)CCCC(NC(=O)c1ccc(N2CCN(c3c(N)nc(N)nc3NC)CC2)cc1)C(=O)OCC (stereo not given)
inactive: [1] 9.95% | [2] 5.75% | [3] -0.4% | [4] 6.55% | [5] -3.95% | [6] -2.3%

CNC(=O)SCC(NC(=O)CCC(N)C(=O)O)C(=O)NCC(=O)O (stereo not given)
inactive: [1] -7.45% | [2] 9.55% | [3] 27.4% | [4] 28.4% | [5] 18.4% | [6] 36.3%

CC1(C)N=C(/C(Cl)=[N+](/[O-])C(=O)c2ccc(F)cc2)C(C)(C)N1O
inactive: [1] -15.5% | [2] -35.3% | [3] -27.2% | [4] 16.7% | [5] -25.8% | [6] -25.9%

COc1cc(C(C)O)c[n+](CCC2CNc3ccccc32)c1 (stereo not given)
inactive: [1] -4.65% | [2] -2.2% | [3] 5.8% | [4] 18.6% | [5] 6.45% | [6] -21.1%

O=C(O)C1Cc2c([nH]c3ccccc23)C(c2ccccc2)N1 (stereo not given)
inactive: [1] 1.3% | [2] 11.1% | [3] 10.8% | [4] -56.6% | [5] -16.8% | [6] 14.4%

[O-][N+](CCO)(CCO)Cc1ccccc1
inactive: [1] 14.1% | [2] 1.05% | [3] 19.8% | [4] 6.2% | [5] 9.65% | [6] 26.6%

CC(=O)NC(CSC1=C2NC(=O)\C=C/C=C/C=C\C(C)C(O)CC(=O)/C(C)=C\CC(O)/C=C/C(C)C(O)C(C)C=C(C)C(=O)c3c(O)c(C)cc(c3C1=O)C2=O)C(=O)O (stereo not given)
inactive: [1] 1.1% | [2] 7.95% | [3] 36.6% | [4] 23.3% | [5] 15.4% | [6] 8.45%

CC1CCc2c(O)ccc(O)c21 (stereo not given)
inactive: [1] 5.7% | [2] 5.4% | [3] 2.5% | [4] -15.2% | [5] -5% | [6] 8.1%

CC(=O)OC1C=C(C=O)C(O)(C=O)C2(C)CCCC(C)(C)C12 (stereo not given)
inactive: [1] -20.2% | [2] -29.5% | [3] -18.6% | [4] 7.95% | [5] 8.65% | [6] -17.6%

COc1cc(OC(=O)/C=C2/CCC(=O)O2)c2c(c1)OC1OC(=O)CC21 (stereo not given)
inactive: [1] 13.6% | [2] -4.95% | [3] 13.8% | [4] -3.4% | [5] -1.9% | [6] 15.8%

CCCCCCC(NC(C)=O)C(=O)O (stereo not given)
inactive: [1] 3.85% | [2] -4.7% | [3] 13.9% | [4] 6.35% | [5] 4.3% | [6] 3.5%

COc1cnn(-c2ccccc2)c(=O)c1Cl
inactive: [1] -1.4% | [2] -7.35% | [3] -1.85% | [4] -3.7% | [5] 0.8% | [6] -13.9%

COc1cc2c(c(OC)c1OC)-c1ccc(SC)c(=O)cc1[C@@H](NC1OCC(O)C(O)C1O)CC2 (stereo not given in full)
inactive: [1] 20.4% | [2] 35.1% | [3] 24.1% | [4] 8.65% | [5] 21.1% | [6] 16.8%

O=CNC(NC=O)NC=O
inactive: [1] -3.4% | [2] -2.2% | [3] -2.15% | [4] 15.2% | [5] -4.3% | [6] 0.95%

O=C(O)CCC(NC(=O)OCc1ccccc1)C(=O)NCC(=O)O (stereo not given) (Cbz-[ξE]-Gly-OH)
inactive: [1] 12.3% | [2] 2.85% | [3] 0.35% | [4] 46.8% | [5] 3.15% | [6] -6.5%

CN(C)S(=O)(=O)c1cccc([N+](=O)[O-])c1
inactive: [1] 17.5% | [2] 7.5% | [3] 18.1% | [4] 8.5% | [5] -6.3% | [6] 8.8%

CCOC(=O)c1c(Nc2ccccc2O)oc2ccccc12
inactive: [1] -0.4% | [2] 3.1% | [3] 6.95% | [4] 17.6% | [5] 6.45% | [6] 11.9%

CCC1=Nc2ccccc2C(c2ccccc2)NC1=O (stereo not given)
inactive: [1] -2% | [2] -19.7% | [3] 4.5% | [4] 6% | [5] -9.65% | [6] 24.9%

COC(=O)Nn1c(C)c(C(=O)Nc2ccc(OC)cc2)c(C(=O)OC)c1C
inactive: [1] 32.6% | [2] -16% | [3] 14.3% | [4] 2.8% | [5] 10.2% | [6] 21.6%

O=C1CN(c2cccc(C(F)(F)F)c2)C(=O)CN1CCN1CC(=O)N(c2cccc(C(F)(F)F)c2)CC1=O
inactive: [1] -30.6% | [2] -6.4% | [3] -3.55% | [4] -6.45% | [5] -14.1% | [6] -5.2%

COC1CCC(/C(C#N)=C/C2CCC(N(C)C)CC2)CC1 (stereo not given)
inactive: [1] 12.9% | [2] 16.2% | [3] 20.9% | [4] 10.6% | [5] 9.85% | [6] 18.6%

CS(=O)(=O)CC(O)(c1ccc(Cl)cc1)c1ccccn1 (stereo not given)
inactive: [1] 11.5% | [2] 0.85% | [3] -6.55% | [4] -21.6% | [5] -0.8% | [6] 3.8%

O=C(NC12CC3CC(CC(C3)C1)C2)C(O)C(O)C(O)C(O)CO (stereo not given)
inactive: [1] -16.6% | [2] -1.75% | [3] 20.1% | [4] 0.9% | [5] 5.6% | [6] 2.65%

CC1(C=O)CCCC2(C)[C@@H]1CCC13CC(CC[C@H]12)C(C(=O)O)C3 (stereo not given in full)
inactive: [1] 28.9% | [2] 30.6% | [3] 22.6% | [4] 14.3% | [5] 26.8% | [6] 16.7%

COc1ccc(CCNC(=S)NCCc2ccc(OC)c(OC)c2)cc1OC
inactive: [1] -17.1% | [2] -17.1% | [3] 2.1% | [4] 20.2% | [5] 34.5% | [6] -1.4%

CCN(CC)N1C(=O)[N+](CC)(CC)N=C1[O-]
inactive: [1] -8.55% | [2] 4.15% | [3] -11.6% | [4] -30.8% | [5] -5.35% | [6] 2.05%

O=C(c1ccccc1)c1oc2ccc(Br)cc2c1-c1cnn(-c2ccccc2)c1
inactive: [1] 29.2% | [2] -9.5% | [3] 11.9% | [4] 15.1% | [5] -3.85% | [6] 22.1%

O=C(Nc1cccc(Cl)c1)OCc1ccccn1
inactive: [1] 37.6% | [2] 8.15% | [3] 6.9% | [4] -21.5% | [5] -0.95% | [6] 22.1%

CCOC(=O)/C(C#N)=C/c1ccc(Br)cc1
inactive: [1] 15.7% | [2] 0.8% | [3] 0.3% | [4] -4.25% | [5] 7.5% | [6] 21.3%

CC(=O)c1cccc(NC(=O)C(=O)C(C(=O)NN)c2ccccc2)c1 (stereo not given)
inactive: [1] 11.4% | [2] 11.1% | [3] -5.2% | [4] 4.2% | [5] 23% | [6] 15.9%

CC[C@H]1CN(C)[C@H]2Cc3c([nH]c4ccccc34)C(=O)C[C@H]1C2C(=O)OC (stereo not given in full)
inactive: [1] -0.35% | [2] -0.95% | [3] 6.95% | [4] 12.6% | [5] -1.65% | [6] -35.9%

Cc1ccc(S(=O)(=O)n2nc(C3OC(CO)C(O)C3O)c(O)c2C(N)=O)cc1 (stereo not given)
inactive: [1] -36.5% | [2] 16.6% | [3] -14.8% | [4] 38.1% | [5] -3% | [6] 22.8%

CCOC(=O)c1cc2c(ccc3cc(C(=O)OCC)[nH]c32)[nH]1
inactive: [1] 21.9% | [2] 26.1% | [3] 26.8% | [4] 4.2% | [5] 24.4% | [6] -11.3%

CC1(C)CCc2cc3c(cc2O1)OC(C)(C)CC3=O
inactive: [1] 9.05% | [2] 8.75% | [3] -15.9% | [5] -1.45% | [6] -17.4%
